Compounds without any hit were thinned out: in the full panel of roughly 79,000, 15% have a hit. A number with no mark means an inactive call. Activity calls are given as the source filed them. Rule as the data show it: active = growth inhibition above about 70%; inactive = the rest.
Experiments:
[1] = NCI Yeast Anticancer Drug Screen. Data for the rad50 strain (AID 155);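 also: 0% = growth of vehicle-only cultures of the same strain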; settings: S. cerevisiae rad50 strain growth inhibition; at 50.0 µM; hits give high values
How it was run: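 Cells are treated with compound, grown, and their growth is then scored against vehicle-only cultures of the same repair-deficient yeast strain.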

[2] = NCI Yeast Anticancer Drug Screen. Data for the mec2-1 strain (AID 157); settings: S. cerevisiae mec2-1 strain, at 50.0 µM, hits give high values
How it was run: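 Compounds were applied to mec2-1 yeast cells. Their growth was then compared with that of vehicle-treated cultures to give growth inhibition.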

[3] = NCI Yeast Anticancer Drug Screen. Data for the sgs1 mgt1 strain (AID 161);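 also: 0% = growth of cultures given vehicle only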; settings: S. cerevisiae sgs1 mgt1 strain, at 50.0 µM, hits give high values
How it was run: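 Growth of a repair-deficient yeast mutant was monitored after compound treatment and expressed as inhibition relative to vehicle-treated cultures.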

[4] = NCI Yeast Anticancer Drug Screen. Data for the cln2 rad14 strain (AID 165);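 also: 0% = growth equal to vehicle treated cultures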; settings: S. cerevisiae cln2 rad14 strain, at 50.0 µM, hits give high values
How it was run: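 Strain: cln2 rad14 yeast, altered in cell cycle control and DNA damage repair. Read-out: growth inhibition vs vehicle.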

[5] = NCI Yeast Anticancer Drug Screen. Data for the bub3 strain (AID 167); settings: S. cerevisiae bub3 mutant strain, at 50.0 µM, hits give high values
How it was run: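 Part of a panel of yeast mutants defective in DNA damage repair or cell cycle regulation. Each strain is grown with compound, and inhibition is calculated relative to solvent-treated cultures.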

[6] = NCI Yeast Anticancer Drug Screen. Data for the mlh1 rad18 strain (AID 175); settings: S. cerevisiae mlh1 rad18 strain growth inhibition; at 50.0 µM; hits give high values
How it was run: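 A repair-deficient yeast strain is exposed to test compound, and growth is scored relative to vehicle-treated controls.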

COc1cc(-c2cc(=O)c3c(OC)c(OC)c(OC)cc3o2)c(OC)c(OC)c1OC
growth inhibition [1]: 38% | growth inhibition [2]: 10.6% | growth inhibition [3]: 3.05% | growth inhibition [4]: -12.9% | growth inhibition [5]: -6.15% | growth inhibition [6]: -36.8%

CC(=O)OC(C(=O)Nc1ccc(Br)cc1)c1ccccc1 (stereo not drawn)
growth inhibition [1]: 4.7% | growth inhibition [2]: -3.95% | growth inhibition [3]: -4.75% | growth inhibition [4]: -35.5% | growth inhibition [5]: 11.6% | growth inhibition [6]: -6.65%

N#Cc1cn(C2OC(CO)C3OC32)c2ncnc(NC(=O)c3ccccc3)c12 (stereo not drawn)
growth inhibition [1]: 28.9% | growth inhibition [2]: 9.1% | growth inhibition [3]: 14.7% | growth inhibition [4]: 10.3% | growth inhibition [5]: -4% | growth inhibition [6]: 15.5%

Cc1cc(C)c(C(=O)CCC(=O)O)c(C)c1
growth inhibition [1]: 11.8% | growth inhibition [2]: 7.8% | growth inhibition [3]: 16.6% | growth inhibition [4]: 17.9% | growth inhibition [5]: -4.7% | growth inhibition [6]: 16.6%

CC(=O)Nc1c(OC(C)=O)ccc2cc(Br)ccc12
growth inhibition [1]: -0.15% | growth inhibition [2]: 20.9% | growth inhibition [3]: 12.4% | growth inhibition [4]: -15.2% | growth inhibition [5]: -0.25% | growth inhibition [6]: 8.85%

Nc1cccc(/C=C/c2cccc([N+](=O)[O-])c2)c1
growth inhibition [1]: 18.2% | growth inhibition [2]: 37.5% | growth inhibition [3]: 12.8% | growth inhibition [4]: 4% | growth inhibition [5]: 60.3% | growth inhibition [6]: 30.2%

CCOC(=O)/C(O)=C(/C=N\C(=S)Nc1ccccc1Cl)C(=O)OCC
growth inhibition [1]: -44% | growth inhibition [2]: -55.3% | growth inhibition [3]: -28.4% | growth inhibition [4]: 5.35% | growth inhibition [5]: -26.2% | growth inhibition [6]: -41.4%

Nc1c(I)cc(C(=O)O)c(O)c1I
growth inhibition [1]: 2.45% | growth inhibition [2]: -26.6% | growth inhibition [3]: -15.3% | growth inhibition [4]: 4.65% | growth inhibition [5]: -5.75% | growth inhibition [6]: -9.15%

COc1ccc(-c2c([O-])oc(-c3ccccc3)[n+]2C)cc1
growth inhibition [1]: 17.8% | growth inhibition [2]: -18.4% | growth inhibition [3]: -6.2% | growth inhibition [4]: 7.3% | growth inhibition [5]: 3.1% | growth inhibition [6]: -4.1%

COc1ccc(/C=C2\N=C(c3ccccc3)OC2=O)c(Cl)c1OC
growth inhibition [1]: -9.35% | growth inhibition [2]: -3.5% | growth inhibition [3]: -25% | growth inhibition [4]: 1.6% | growth inhibition [5]: -5.25% | growth inhibition [6]: -3%

COc1cccc(OC)c1OCC1CO1 (stereo not drawn)
growth inhibition [1]: 6.95% | growth inhibition [2]: 9.8% | growth inhibition [3]: 0.2% | growth inhibition [4]: -14.4% | growth inhibition [5]: 2.3% | growth inhibition [6]: 9.95%

CC(/C=C/C=C/C=C/C=C/C=C/C(O)=C1/C(=O)C(CCC(=O)O)N(C)C1=O)=C\C(C)C(OC1CC(O)C(O)C(C)O1)C(C)C (stereo not drawn)
growth inhibition [1]: -11.6% | growth inhibition [2]: -28.6% | growth inhibition [3]: -1.7% | growth inhibition [4]: 3.35% | growth inhibition [5]: -10.1% | growth inhibition [6]: -2.65%

Brc1cccc(CCOCc2ccccc2)c1
growth inhibition [1]: 8.45% | growth inhibition [2]: -11.6% | growth inhibition [3]: -4.3% | growth inhibition [4]: 2.05% | growth inhibition [5]: 0.5% | growth inhibition [6]: -3.9%

CCOC(=O)c1c(-c2ccccc2)n2c3c(cccc13)CC2
growth inhibition [1]: 6.85% | growth inhibition [2]: -5.2% | growth inhibition [3]: -6.05% | growth inhibition [4]: 6.15% | growth inhibition [5]: 6.55% | growth inhibition [6]: 27.5%

O=C1O[C@@H]2C3COC(O)[C@](O)(O3)[C@@H]2/C1=C\c1ccc(O)cc1 (stereo partly drawn)
growth inhibition [1]: 20.1% | growth inhibition [2]: 10.4% | growth inhibition [3]: 8.4% | growth inhibition [4]: 5.25% | growth inhibition [5]: 8.45% | growth inhibition [6]: 9.4%

Cc1nn(C)c2ncnc(N)c12
growth inhibition [1]: 10.8% | growth inhibition [2]: 0.55% | growth inhibition [3]: 17% | growth inhibition [4]: -7.8% | growth inhibition [5]: -8.85% | growth inhibition [6]: 7.7%

O=C(O)CSc1nc2ccc(N3C(=O)C4C5C=CC(C5)C4C3=O)cc2s1 (stereo not drawn)
growth inhibition [1]: 29.4% | growth inhibition [2]: -2.65% | growth inhibition [3]: -2.5% | growth inhibition [4]: 11.3% | growth inhibition [5]: -2.5% | growth inhibition [6]: 6.15%

CCCC(C)OC(=O)CC(c1ccccc1)N1CCCCC1 (stereo not drawn)
growth inhibition [1]: 41.7% | growth inhibition [2]: -10.1% | growth inhibition [3]: 23.4% | growth inhibition [4]: -23.6% | growth inhibition [5]: 40.2% | growth inhibition [6]: 26.5%

COc1c(NC(=O)CC(C)=O)cccc1NC(=O)CC(C)=O
growth inhibition [1]: -1.2% | growth inhibition [2]: 14.4% | growth inhibition [3]: -2.05% | growth inhibition [4]: 7.95% | growth inhibition [5]: -8.25% | growth inhibition [6]: -11.3%

Cc1cncc(C)c1P(=O)(O)O
growth inhibition [1]: -10.3% | growth inhibition [2]: -6.1% | growth inhibition [3]: -9.05% | growth inhibition [4]: -19.8% | growth inhibition [5]: 3.55% | growth inhibition [6]: 3.65%

CN(C)C(=S)/N=c1\ss/c(=N\C(=S)N(C)C)n1-c1ccc2c(c1)OCO2
growth inhibition [1]: -16.1% | growth inhibition [2]: -4.1% | growth inhibition [3]: -3.45% | growth inhibition [4]: -1.45% | growth inhibition [5]: -16.9% | growth inhibition [6]: 1.7%

COC(=O)NN=C1C(C)(C)C(=O)C1(C)C
growth inhibition [1]: -20.7% | growth inhibition [2]: -21.8% | growth inhibition [3]: -25.4% | growth inhibition [4]: 6.05% | growth inhibition [5]: -29.4% | growth inhibition [6]: -20.1%

Cc1cn(C2CC(O)C(CO)O2)c(=O)nc1NCc1cccs1 (stereo not drawn)
growth inhibition [1]: 0.8% | growth inhibition [2]: 2% | growth inhibition [3]: -8.55% | growth inhibition [4]: -9.15% | growth inhibition [5]: -4.55% | growth inhibition [6]: 2.95%

O=C(/C=C/c1ccco1)c1ccc(O)c(C(=O)O)c1
growth inhibition [1]: -7.8% | growth inhibition [2]: -1.25% | growth inhibition [3]: -1% | growth inhibition [4]: -39.5% | growth inhibition [5]: -26.6% | growth inhibition [6]: -2.9%

CC(=O)OCC1OC(n2c(-c3ccccc3)c(N=Nc3ccccc3)c(C)c(C#N)c2=S)C(OC(C)=O)C(OC(C)=O)C1OC(C)=O (stereo not drawn)
growth inhibition [1]: -14% | growth inhibition [2]: -17.4% | growth inhibition [3]: -20.2% | growth inhibition [4]: 11.5% | growth inhibition [5]: 2.55% | growth inhibition [6]: 9.75%

CC1(C)CC(C#N)CC(C)(C)N1O
growth inhibition [1]: 1.9% | growth inhibition [2]: -0.75% | growth inhibition [3]: 0.5% | growth inhibition [4]: -20.9% | growth inhibition [5]: -4.8% | growth inhibition [6]: -0.95%

CCNc1nc(Cl)nc(C(Cl)(Cl)Cl)c1Cl (tested in a mixture with another compound)
growth inhibition [1]: 96.6% (active) | growth inhibition [2]: 95.1% (active) | growth inhibition [3]: 97.8% (active) | growth inhibition [4]: 74.6% (active) | growth inhibition [5]: 71% (active) | growth inhibition [6]: 95.5% (active)

C=CCc1cccc(C2N(Cc3ccc(OC)cc3OC)CCCN2Cc2ccc(OC)cc2OC)c1O
growth inhibition [1]: 26.6% | growth inhibition [2]: 7% | growth inhibition [3]: -0.75% | growth inhibition [4]: 16.6% | growth inhibition [5]: -2.05% | growth inhibition [6]: 17.8%

O=S(=O)(O)c1ccccc1
growth inhibition [1]: -16.6% | growth inhibition [2]: -8.5% | growth inhibition [3]: -6.05% | growth inhibition [4]: -2.25% | growth inhibition [5]: 0.15% | growth inhibition [6]: 1.25%

O=[N+]([O-])c1ccc(N/N=C2/CC3=C2CCCCCCCCCC3)c([N+](=O)[O-])c1
growth inhibition [1]: -6.35% | growth inhibition [2]: -4.95% | growth inhibition [3]: 11% | growth inhibition [4]: -14.2% | growth inhibition [5]: -2.15% | growth inhibition [6]: -13.4%

O=C1NC(N2CCCC(CO)C2)=N/C1=C\c1ccccc1 (stereo not drawn)
growth inhibition [1]: -15.6% | growth inhibition [2]: -2.85% | growth inhibition [3]: 10% | growth inhibition [4]: 7.6% | growth inhibition [5]: 7.15% | growth inhibition [6]: -33.7%

Cc1noc2cccc(OCc3ccccc3)c12
growth inhibition [1]: -32.2% | growth inhibition [2]: -40.5% | growth inhibition [3]: 5.4% | growth inhibition [4]: -0.6% | growth inhibition [5]: 17.4% | growth inhibition [6]: -9.2%

O=c1oc2nc(-c3ccccc3)[nH]c(=O)c2c2c1CCCC2
growth inhibition [1]: -8.5% | growth inhibition [2]: -7.15% | growth inhibition [3]: -19.2% | growth inhibition [4]: 9.3% | growth inhibition [5]: -17.9% | growth inhibition [6]: 19.9%

O=C(CN1CCCC1)Nc1ccc2sc3ccccc3c(=O)c2n1
growth inhibition [1]: 17.2% | growth inhibition [2]: -29.7% | growth inhibition [3]: -5.75% | growth inhibition [4]: 21.6% | growth inhibition [5]: 11% | growth inhibition [6]: 3.55%

Cc1cc(Br)c(NC(=O)c2c(-c3c(Cl)cccc3Cl)noc2C)c(Br)c1
growth inhibition [1]: -3.35% | growth inhibition [2]: -16.3% | growth inhibition [3]: -8.15% | growth inhibition [4]: 4.9% | growth inhibition [5]: -11.7% | growth inhibition [6]: 4.9%

Cc1nn(CCO)c(N)c1C(N)=O
growth inhibition [1]: 5.35% | growth inhibition [2]: -4.25% | growth inhibition [3]: 5.55% | growth inhibition [4]: -13.4% | growth inhibition [5]: 4.9% | growth inhibition [6]: 16.9%

COC(=O)c1ccccc1O
growth inhibition [1]: -3.4% | growth inhibition [2]: 2.25% | growth inhibition [3]: -7.9% | growth inhibition [4]: -39.4% | growth inhibition [5]: 1.25% | growth inhibition [6]: -19.5%

CC1(c2cccc[n+]2Cc2ccccc2S(=O)(=O)[O-])OCCO1
growth inhibition [1]: 5.5% | growth inhibition [2]: -3.6% | growth inhibition [3]: -8.95% | growth inhibition [4]: 0.3% | growth inhibition [5]: -3.95% | growth inhibition [6]: -21.6%

Reference: PubChem BioAssay (NCI)
